Test [1] addresses Progesterone receptor (Homo sapiens) (UniProt P06401). Description: qHTS assay to identify small molecule agonists of the progesterone receptor (PR) signaling pathway (AID 1346784; calls by dose curve; further: nearly all actives have a fitted effect of over 30% in size). A digest of the protocol:
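HEK 293T PR-UAS-bla reporter cells, 2% charcoal-stripped FBS; 6 hr settle at 37C/5% CO2, compound (DMSO) 16 hr, LiveBLAzer B/G FRET substrate 2 hr RT, fluorescence intensity read.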
(In general: qHTS replaces the single test concentration by a dilution series.)

For test [2] the target is unchanged. In words: qHTS assay to identify small molecule antagonists of the progesterone receptor (PR) signaling pathway (AID 1346795; active means well fitted inhibition curve with a large enough effect in the signal ratio in the repeat runs, not every such curve was filed as active; the % refers to the signal ratio; further: potency means the concentration at half of the fitted maximal effect). A digest of the protocol:
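Beta-lactamase reporter, HEK293T PR-UAS-bla line; 2% charcoal-stripped FBS; 6 hr pre-incubation, 37C/5% CO2. Compound + R5020 1 nM final, 16 hr. LiveBLAzer B/G FRET substrate, 2 hr RT; fluorescence intensity read.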

Test [3] is described as follows: qHTS assay to identify small molecule antagonists of the TGF-beta/Smad signaling pathway - cell viability counter screen (AID 1346824). Further: nearly all actives have a fitted effect of over 50% in size. The method in brief: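 SBE-bla HEK 293T cells were plated overnight at 37 C, then given compounds in DMSO plus TGF-beta1 (added as 0.25 ng/mL solution) for 5 hr. After the bla read, CellTiter-Glo was added to the same wells and luminescence read after 30 min at room temperature.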

A short description of test [4]: qHTS assay to identify small molecule agonists of the TGF-beta/Smad signaling pathway - cell viability counter screen (AID 1346829). Further: top concentration of the series differs between compounds; nearly all actives have a fitted effect of over 45% in size. The method in brief:
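Here the cytotoxicity of library compounds is measured in SBE-bla HEK 293T cells treated for 5 hr, using CellTiter-Glo added to wells already read for the beta-lactamase reporter.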

Test [5] can be described thus: qHTS assay to identify small molecule agonists of the TGF-beta/Smad signaling pathway (AID 1346859; active means well fitted activation curve with a large enough effect in the signal ratio in the repeat runs, not every such curve was filed as active; the % refers to the signal ratio; further: series mostly up to about 77 µM). A digest of the protocol:
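Read-out: fluorescence at 460 and 530 nm (405 nm excitation) after a 2 hr room-temperature incubation with beta-lactamase FRET substrate. SBE-bla HEK 293T cells had been treated with test compounds for 5 hr at 37 C.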

Test [6] addresses Thyrotropin-releasing hormone receptor (Homo sapiens) (UniProt P34981). In words: qHTS assay to identify small molecule antagonists of the thyrotropin-releasing hormone receptor (TRHR) signaling pathway (AID 1346877; active means well fitted inhibition curve with a large enough effect in the repeat runs, not every such curve was filed as active; further: series mostly up to about 51 µM). A digest of the protocol: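 Overnight-plated (18 h, 37 °C) HEK293 cells expressing TRHR were dye-loaded 2 h, treated with compound, then stimulated with TRH at 1 nM final. Fluorescence intensity was captured every second for 3 min.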

Test [7] shares this target. Description: qHTS assay to identify small molecule agonists of the thyrotropin-releasing hormone receptor (TRHR) signaling pathway (AID 1346891; calls by dose curve;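 further: HEK293 cells expressing TRHR with calcium dye readout; series mostly up to about 58 µM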). The method in brief:
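HEK293/TRHR cells, 1500 per well, 18 h 37 °C; Ca dye 2 h 37 °C; pin-tool compound addition (agonist mode); kinetic fluorescence 3 min, 1 s reads; 15 concentrations, triplicate.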

Test [8] is described as follows: Human pregnane X receptor (PXR) small molecule agonists, qHTS cell viability counter screen (AID 1346977). Further: nearly all actives have a fitted effect of over 50% in size. The method in brief:
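Fluorescence read-out (CellTiter-Fluor) of viability in PXR-Luc HepG2 cells, multiplexed with the luciferase agonist read. Compounds in DMSO added after 5hr plating; 24hr total exposure at 37C, 5% CO2.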

The nature of test [9]: Caspase-3/7 induction in HepG2 cells by small molecules, qHTS assay (AID 1346978). Further: nearly all actives have a fitted effect of over 15% in size. A digest of the protocol:
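Wild-type HepG2 cells (2,000/well) were settled 5 h at 37 C, 5% CO2, then exposed to compounds in DMSO for 17 h. Caspase-3/7 activity was read by luminescence 30 min after adding Caspase-Glo 3/7 reagent at room temperature.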

Test [10] in a line: Caspase-3/7 induction in CHO-K1 cells by small molecules, qHTS cell viability counter screen (AID 1346979). Further: nearly all actives have a fitted effect of over 35% in size. A digest of the protocol:
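CHO-K1 wt, 1,500 cells/well; 5hr pre-incubation 37C/5% CO2; compound pin transfer (DMSO); 16hr exposure; CellTiter-Fluor added, 1hr, fluorescence read.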

Test [11] in a line: Caspase-3/7 induction in CHO-K1 cells by small molecules, qHTS assay (AID 1346980). Further: nearly all actives have a fitted effect of over 15% in size. The method in brief: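 Wild-type cells were seeded at 1,500 per well and settled 5 hr at 37 C, 5% CO2, then exposed to DMSO-dissolved compounds for 17 hr. Caspase-Glo 3/7 reagent was added, and luminescence was read after 30min at room temperature.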
Test [12] has as its target Nuclear receptor subfamily 1 group I member 2 (Homo sapiens) (UniProt O75469). In words: Human pregnane X receptor (PXR) small molecule agonists, qHTS assay (AID 1346982). Further: nearly all actives have a fitted effect of over 35% in size. Further: potency means the concentration at half of the fitted maximal effect. A digest of the protocol: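 Stable HepG2 line reporting PXR-mediated CYP3A4 expression via luciferase. Treatment: 24 hr with compounds in DMSO at 37 C. Detection: ONE-Glo luminescence.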
Test [13] has as its target Acetylcholinesterase (Homo sapiens) (UniProt P22303). In words: Acetylcholinesterase (AChE) small molecule antagonists: colormetric cell-based qHTS assay (AID 1347395; calls by dose curve; further: nearly all actives have a fitted effect of over 30% in size). The method in brief: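 SH-SY5Y cells; cpd 30 min 37 C; + DTNB/acetylthiocholine, 90 min 37 C; colorimetric thiocholine read; qHTS.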
Test [14] shares this target. In words: Acetylcholinesterase (AChE) small molecule antagonists: enzyme-based qHTS assay (AID 1347397; calls by dose curve; further: nearly all actives have a fitted effect of over 55% in size). To be noted: Potency: AChE enzyme activity inhibition. A digest of the protocol:
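Tox21 library chemicals are tested in qHTS format against recombinant human AChE. The enzyme, dispensed at 50 mU/mL, sits with compound for 30 min at room temperature. A DTNB–acetylthiocholine cocktail follows, and colour is read after 10 min.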

Test [15] in a line: qHTS assay to identify small molecule antagonists of the progesterone receptor (PR) signaling pathway - cell viability counter screen (AID 1346798). Further: series mostly up to about 92 µM; nearly all actives have a fitted effect of over 50% in size. A digest of the protocol:
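Luminescence readout (CellTiter-Glo, 30 min, RT) of viability in PR-UAS-bla HEK293T cells exposed to compound and R5020 agonist for 16 hr at 37C, 5% CO2; run in the same wells as the beta-lactamase reporter read.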

Test [16] in a line: qHTS assay to identify small molecule agonists of the progesterone receptor (PR) signaling pathway - cell viability counter screen (AID 1346799; calls by dose curve; further: nearly all actives have a fitted effect of over 45% in size). A digest of the protocol:
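HEK293T PR-UAS-bla, 3,000 cells/well, 2% charcoal-stripped FBS; 6 h settle, compound 16 h at 37C/5% CO2; LiveBLAzer 2 h RT, then CellTiter-Glo 30 min RT, luminescence read.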

Test [17] can be described thus: Caspase-3/7 induction in HepG2 cells by small molecules, qHTS cell viability counter screen (AID 1346981). Further: series mostly up to about 92 µM; nearly all actives have a fitted effect of over 30% in size. The method in brief:
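Treatment of HepG2 cells with DMSO-delivered compounds ran 16 hr at 37 C following a 5-hr pre-incubation of 2,000 cells/well. CellTiter-Fluor fluorescence, read after 1 hr, served as the viability measure in a qHTS format.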

In test [18] the target is Nuclear receptor subfamily 1 group I member 2 (Rattus norvegicus) (UniProt Q9R1A7). Description: Rat pregnane X receptor (rPXR) activation by small molecules, qHTS assay (AID 1346983). Further: nearly all actives have a fitted effect of over 20% in size. To be noted: rPXR luciferase reporter cells, One-Glo luminescence, 24 h; max activation: hits give high values. A digest of the protocol:
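Cell-based rPXR luciferase reporter assay, 2,000 cells per well, rested 5hr at 37 C before compound addition in DMSO, then 24 hr at 37 C. One-Glo reagent was added and luminescence read after 30 min at room temperature.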

The target of test [19] is Nuclear receptor subfamily 1 group I member 2 (Homo sapiens) (UniProt O75469). Description: CYP3A4 induction through human pregnane X receptor (PXR) by small molecules, qHTS assay (AID 1346984). Further: nearly all actives have a fitted effect of over 40% in size. The method in brief:
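After 24 h at 37C with compound, DPX-2 cells (HepG2, co-transfected PXR response element and CYP3A4 promoter-luciferase) got 3uM final P450-Glo Luciferin-IPA for 3 h; One-Glo luminescence followed.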

The target is the same in test [20]. In words: Human pregnane X receptor (PXR) activation by small molecules, qHTS assay (AID 1346985). Further: nearly all actives have a fitted effect of over 40% in size. A digest of the protocol: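 DPX-2 cells (HepG2 co-transfected with a PXR response element and a CYP3A4-promoter luciferase construct) were seeded at 2,000 per well, rested 5 hr at 37C, then exposed to DMSO-dissolved compounds for 24 hr. Activation was read as luciferase luminescence.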

Unmarked numbers belong to inactive results. Results filed as inconclusive are left out. Activity calls are given as the source filed them. Unless noted, the call rests on the fitted dose curve; in most records, active means well fitted curve in the direction sought with a large enough effect in the repeat runs; inconclusive means weak or mixed curves; inactive means no such curve, though single readings can be large; an effect the other way counts as inactive or inconclusive.
On the % scale 0 is the no-effect control and ±100 the full control effect.

Chain of Nuclear receptor subfamily 1 group I member 2 (Homo sapiens) (O75469 whole entry, looked up): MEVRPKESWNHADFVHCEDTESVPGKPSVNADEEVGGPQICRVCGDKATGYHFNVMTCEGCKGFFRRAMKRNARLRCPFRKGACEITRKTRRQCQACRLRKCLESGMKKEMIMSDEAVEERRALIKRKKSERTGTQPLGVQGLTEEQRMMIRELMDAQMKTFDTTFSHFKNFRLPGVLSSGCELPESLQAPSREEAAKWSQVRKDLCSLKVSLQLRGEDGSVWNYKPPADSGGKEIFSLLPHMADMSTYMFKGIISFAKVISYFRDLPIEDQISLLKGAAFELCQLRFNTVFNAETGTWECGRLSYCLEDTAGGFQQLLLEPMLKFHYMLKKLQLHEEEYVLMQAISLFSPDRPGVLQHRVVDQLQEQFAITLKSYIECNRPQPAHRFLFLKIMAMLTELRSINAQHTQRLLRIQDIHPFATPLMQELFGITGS
Chain of Progesterone receptor (Homo sapiens) (P06401 whole entry, looked up): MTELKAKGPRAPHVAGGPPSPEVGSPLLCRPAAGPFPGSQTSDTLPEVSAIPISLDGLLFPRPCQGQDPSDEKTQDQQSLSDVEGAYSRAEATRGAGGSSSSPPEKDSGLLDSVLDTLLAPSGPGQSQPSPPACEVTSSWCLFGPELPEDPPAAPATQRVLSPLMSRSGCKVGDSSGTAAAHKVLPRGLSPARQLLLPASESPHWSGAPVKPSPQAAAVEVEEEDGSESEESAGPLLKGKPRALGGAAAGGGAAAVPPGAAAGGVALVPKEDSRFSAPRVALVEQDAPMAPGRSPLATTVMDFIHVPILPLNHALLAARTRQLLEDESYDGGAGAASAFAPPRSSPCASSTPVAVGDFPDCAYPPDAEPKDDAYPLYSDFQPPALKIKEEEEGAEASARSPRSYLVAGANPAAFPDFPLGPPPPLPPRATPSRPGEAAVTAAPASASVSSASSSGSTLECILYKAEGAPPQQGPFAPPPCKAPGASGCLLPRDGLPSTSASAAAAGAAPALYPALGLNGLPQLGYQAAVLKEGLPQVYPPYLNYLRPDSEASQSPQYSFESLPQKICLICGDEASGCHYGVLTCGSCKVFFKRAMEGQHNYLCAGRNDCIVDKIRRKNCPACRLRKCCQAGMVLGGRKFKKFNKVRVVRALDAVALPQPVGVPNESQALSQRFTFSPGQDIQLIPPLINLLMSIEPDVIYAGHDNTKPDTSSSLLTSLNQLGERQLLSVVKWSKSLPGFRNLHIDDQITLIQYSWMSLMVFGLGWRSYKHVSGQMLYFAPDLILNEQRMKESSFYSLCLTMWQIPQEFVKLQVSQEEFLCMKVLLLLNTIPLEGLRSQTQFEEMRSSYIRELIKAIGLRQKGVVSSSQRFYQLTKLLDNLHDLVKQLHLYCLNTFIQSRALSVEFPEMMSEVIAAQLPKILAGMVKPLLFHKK
Chain of Acetylcholinesterase (Homo sapiens) (P22303 whole entry, looked up): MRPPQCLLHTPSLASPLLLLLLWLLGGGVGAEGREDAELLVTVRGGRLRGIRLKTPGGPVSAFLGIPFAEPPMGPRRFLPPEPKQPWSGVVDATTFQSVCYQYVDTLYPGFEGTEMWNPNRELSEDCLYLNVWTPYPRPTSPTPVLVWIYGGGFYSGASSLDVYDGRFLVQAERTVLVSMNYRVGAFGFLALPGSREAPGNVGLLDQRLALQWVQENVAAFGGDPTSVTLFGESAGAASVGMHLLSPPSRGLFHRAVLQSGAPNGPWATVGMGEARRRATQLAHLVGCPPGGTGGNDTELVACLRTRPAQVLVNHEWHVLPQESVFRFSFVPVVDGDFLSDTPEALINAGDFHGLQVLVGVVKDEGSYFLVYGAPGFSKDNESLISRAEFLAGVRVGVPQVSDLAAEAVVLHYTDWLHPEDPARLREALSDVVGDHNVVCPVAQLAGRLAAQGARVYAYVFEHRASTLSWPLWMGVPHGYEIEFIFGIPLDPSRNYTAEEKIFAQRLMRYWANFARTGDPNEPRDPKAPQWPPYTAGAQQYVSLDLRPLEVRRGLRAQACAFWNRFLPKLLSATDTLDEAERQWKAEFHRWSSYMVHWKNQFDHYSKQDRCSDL
Chain of Thyrotropin-releasing hormone receptor (Homo sapiens) (P34981 whole entry, looked up): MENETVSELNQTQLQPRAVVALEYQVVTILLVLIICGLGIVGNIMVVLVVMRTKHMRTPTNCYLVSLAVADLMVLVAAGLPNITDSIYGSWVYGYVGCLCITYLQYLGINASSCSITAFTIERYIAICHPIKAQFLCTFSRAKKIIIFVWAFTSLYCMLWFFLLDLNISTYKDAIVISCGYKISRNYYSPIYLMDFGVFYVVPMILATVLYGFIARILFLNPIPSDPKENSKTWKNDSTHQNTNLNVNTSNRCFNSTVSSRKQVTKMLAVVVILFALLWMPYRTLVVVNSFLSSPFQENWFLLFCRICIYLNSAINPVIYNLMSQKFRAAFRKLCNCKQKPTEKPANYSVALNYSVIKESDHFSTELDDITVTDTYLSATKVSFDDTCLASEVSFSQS
Chain of Nuclear receptor subfamily 1 group I member 2 (Rattus norvegicus) (Q9R1A7 whole entry, looked up): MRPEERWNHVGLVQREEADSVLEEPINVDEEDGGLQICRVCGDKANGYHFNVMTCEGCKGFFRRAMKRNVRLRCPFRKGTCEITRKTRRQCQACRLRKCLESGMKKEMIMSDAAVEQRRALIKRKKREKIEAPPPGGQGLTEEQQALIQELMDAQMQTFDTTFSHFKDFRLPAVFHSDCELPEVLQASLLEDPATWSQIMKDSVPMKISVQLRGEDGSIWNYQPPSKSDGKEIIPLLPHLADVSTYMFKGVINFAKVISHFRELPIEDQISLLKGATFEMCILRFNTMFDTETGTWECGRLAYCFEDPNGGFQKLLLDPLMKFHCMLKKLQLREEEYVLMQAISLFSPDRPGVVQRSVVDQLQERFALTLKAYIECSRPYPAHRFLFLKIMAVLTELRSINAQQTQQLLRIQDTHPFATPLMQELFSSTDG

In the case of `COP(=S)(OC)Oc1c(Cl)cc(C)cc1Cl`, the Potency entry in [1], in test [3], in test [8], in test [9], in test [10] and in test [11] was “inactive” in each case. In addition, the Potency result in test [13] and in [14] was “inactive” throughout. Moreover, the Potency is 27.3 µM (active) in test [2] and 24.3 µM (active) in test [12]. For the same molecule, the call in [4], in [5], in [6] and in test [7] was inactive.
As for `CCCCOC(=O)[C@@H](C)Oc1ccc(Oc2ccc(C#N)cc2F)cc1`, the Potency result in [1], in test [15], in test [16], in [3], in [8] and in [9] was “inactive” throughout. Besides, the Potency result in test [10], in test [11], in test [17], in [12], in test [13] and in [14] was “inactive” each time. In addition, the outcome in test [4], in test [6] and in test [7] was inactive.
As for `CCCCOC(=O)c1ccccc1C(=O)O`, the Potency result in [1], in test [2], in [3], in [8], in test [9] and in test [10] was “inactive” in each case. Besides, the Potency result in test [11], in test [17], in [12], in [13] and in [14] was “inactive” each time. Also, the molecule was classed as inactive in [4] and in test [5].
Take `COP(N)(=S)Oc1ccccc1C(=O)OC(C)C` (stereo not given): the Potency result in [1], in test [15], in test [16], in [8], in test [9] and in [10] was “inactive” each time. For the same molecule, the Potency result in test [11], in test [17] and in [14] was “inactive” each time. Besides, the call in test [4] and in test [5] was inactive.
For `C[C@]12CC[C@H]3[C@@H](CCC4=CC(=O)CC[C@@]43C)[C@@H]1CC[C@@H]2C(=O)O`, the Potency entry in [1], in test [15], in test [16], in test [3], in [8] and in test [9] was “inactive” throughout. Also, the Potency result in test [11], in test [17], in test [12] and in test [14] was “inactive” each time. Also, in [4], the call was inactive.
As to `CC1CCCCC1NC(=O)Nc1ccccc1` (stereo not given), the Potency result in test [1], in [15], in test [16], in test [3], in [8] and in [9] was “inactive” throughout. In addition, the Potency result in [10], in test [11], in test [17], in test [13] and in test [14] was “inactive” throughout. For the same molecule, the molecule was classed as inactive in test [5], in [6] and in [7]. In [12], the Potency was 24.3 µM (active).
As to `CCN(Cc1ccc(Cl)nc1)/C(=C/[N+](=O)[O-])NC`, the Potency entry in [1], in test [15], in test [16], in [3], in test [8] and in test [9] was “inactive” throughout. The Potency entry in test [10], in test [11], in test [17], in [12], in test [19] and in test [20] was “inactive” in each case. Further, the Potency entry in [13] and in test [14] was “inactive” in each case. The call in test [5], in test [6] and in test [7] was inactive. The max activation in test [18] was -0.716%.
Regarding `CSc1nc(N=[N+]=[N-])nc(NC(C)C)n1`, the Potency result in test [1], in test [15], in [16], in test [3], in test [8] and in [9] was “inactive” each time. The Potency entry in test [10], in test [11], in [13] and in test [14] was “inactive” throughout. For the same molecule, the outcome in test [5], in test [6] and in test [7] was inactive. Moreover, the Potency in test [12] was 61.1 µM (active).
As to `CCC1(c2ccccc2)C(=O)N=C(O)NC1=O` (stereo not given), the Potency result in [1], in test [2], in test [3], in [8], in test [9] and in [10] was “inactive” in each case. Also, the Potency entry in test [11], in test [13] and in test [14] was “inactive” in each case. Besides, the molecule was classed as inactive in test [4], in test [5], in test [6] and in test [7]. Moreover, the Potency in [12] was 53 µM (active).

The values are drawn from PubChem BioAssay (Tox21).
